Tgondii IFNg – T. gondii growth inhibition with IFN-gamma, primary screen, cell-based. Toxoplasma gondii growth in IFN-gamma-treated host cells; hits give low values. activity change, negative = inhibition, % (no concentration beside the values). actives 3.8% (n = 69,000); in the data active = activity change below about -70%, passing the limit was not always enough;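 also: host cells are HeLa cells infected with Toxoplasma gondii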
An asterisk follows results filed as active; i = inactive. Only a selection was taken, and hits are over-represented in it overall.

SMILES	Tgondii IFNg
CC1CC(N(C(=O)c2ccco2)c2ccccc2)c2ccccc2N1C(=O)c1ccco1 (centres undefined)	24
OCc1nnn2c1CN(Cc1cccs1)CCC2	40
C[C@H]1CC[C@@]2(OC1)O[C@H]1C[C@H]3[C@@H]4CC[C@@H]5C[C@@H](O)CC[C@]5(C)[C@H]4CC[C@]3(C)[C@H]1[C@@H]2C	11
Cc1ccc(Nc2nc(C(=O)NCc3ccc(OC(C)C)cc3)nc3ccccc23)cc1	-30
O=c1c2c([nH]c3ccc(Br)cc13)CCCC2	-94*
CC1C(=O)N(C)CCN1Cc1ccc(OCC(=O)N2CCOCC2)cc1 (centres undefined)	-47
CCN1c2ccc(C)cc2C(=O)NC12CCN(C(=O)c1cccc(F)c1)CC2	55
O=c1c(O)c(-c2ccccc2)oc2cc(O)cc(O)c12	67
O=C(NCCc1csc(-c2ccccc2)n1)[C@H]1CSCN1C(=O)Cc1cccs1	0
Cc1ncc(CN2CC=CC[C@@]3(C(=O)N4CCN(C)CC4)CCC[C@@H]23)cn1	100
CCc1nc(SCC(=O)NC(C)Cc2ccncc2)n[nH]1 (centres undefined)	2
O=C(CCN1CCC(O)(Cn2ccnc2)CC1)Nc1nc2ccccc2s1	2
COc1ccc(CNC(=O)c2nc(Nc3ccc(F)cc3)c3ccccc3n2)c(OC)c1	40
CC(=O)N1CCN(c2nc(C)cc(C)n2)CC1	17
Cc1cc(C)cc(C(=O)NCCc2sc(-c3ccc(F)cc3)nc2C)c1	-77*
CCOC(=O)c1c(C)nc2ccccc2c1C(=O)O	9
CCC(NC(=O)CC(=O)Nc1ccc(C)c(Cl)c1)c1nc(C)no1 (centres undefined)	-5
O=C(CCc1ccccc1)N1CCC(c2cc(C(F)(F)F)n3ncnc3n2)CC1	-1
CN1CCN(CCC2CCCCN2)CC1 (centres undefined)	17
CCCNC(=O)N(C)C[C@@H]1Oc2cc(C#C[C@@H](C)O)ccc2S(=O)(=O)N([C@H](C)CO)C[C@H]1C	-38
CCc1nc(OCC(=O)Nc2ccc(F)cc2)c2ccccc2n1	15
O=C(Nc1c(C(=O)NCc2ccccn2)[nH]c2ccccc12)c1ccc(Cl)cc1	-2
Cc1oc(-c2ccc(OC(C)C)cc2)nc1Cn1ccn2nc(-c3ccc4c(c3)OCO4)cc2c1=O	24
O=C(NC1CCOCC1)c1ccc(-c2cc(-c3cn[nH]c3-c3ccccn3)ccn2)cc1	-37
Fc1cnc(N2CCN(Cc3cc(CN4CCCC4)cs3)CC2)nc1	-14
SMILES	Tgondii IFNg
CN(Cc1cc(C(C)(C)C)n[nH]1)C(=O)c1cccc(C#CC(C)(C)O)c1	1
COc1ccc(CN2C(=O)N(CC(C)C)C3(CCN(CCC(C)c4ccc(C)o4)CC3)C2=O)cc1 (centres undefined)	-10
Cc1ncc(-c2ccnc(Nc3ccc(S(C)(=O)=O)cc3)n2)n1C(C)C	-77*
O=C(Nc1ccc(F)c(F)c1)c1c(O)c2ccccc2[nH]c1=O	372
CCc1ccc(C(C(=O)NC2CCCC2)N(Cc2ccccc2)C(=O)c2ccco2)cc1 (centres undefined)	-40
COc1ccc([C@H]2C/C=C\C[C@@H](c3ccc4c(c3)OCO4)NC(=O)CCC(=O)N2)c(OC)c1	-52
COc1ccc(-c2nnc(-c3nc(Nc4cccc(OC)c4)c4ccccc4n3)o2)cc1	101
CN(Cc1cccc2ncccc12)Cc1cnn2cccnc12	2
O=C(O)CCC(=O)Nc1ccc(S(=O)(=O)N2CCCC2)cc1	151
Cc1cnn(Cc2nc(-c3ccc(NC(=O)c4ccc(C(F)(F)F)cc4)cc3)oc2C)c1	-63
CCOc1ccc(CNc2nc(-c3nnc(-c4cccc(C)c4)o3)nc3ccccc23)cc1	-16
O=C(c1cn(-c2ccccc2)nn1)N1CCC(OCc2ccccn2)CC1	2
CN(Cc1ccco1)C1COC2(CCN(S(C)(=O)=O)CC2)C1 (centres undefined)	0
COCCN1CCO[C@H]2CCN(C(=O)c3ccn(C)n3)C[C@H]21	-25
Cc1ccc(C2=NC3(CCN(CC(=O)Nc4ccc5c(c4)OCCO5)CC3)NC2=O)cc1C	53
O=C(NCCc1csc(-c2ccc(Cl)cc2)n1)c1ccco1	-81*
O=C(NCCc1ccc(Cl)cc1)C(c1ccccc1)c1ccccc1	-11
Nc1cc(-c2cn[nH]c2C2CCCN(S(=O)(=O)c3ccccc3)C2)ccn1 (centres undefined)	-39
CC(=O)OC[C@H]1O[C@@H](Sc2cccc3cccnc23)[C@H](OC(C)=O)[C@@H](OC(C)=O)[C@H]1OC(C)=O	4
Cc1oc(-c2ccc(C(F)(F)F)cc2)nc1CN1CCC(c2nc3ccccc3[nH]2)CC1	-12
CCN(CC)S(=O)(=O)N1CCN(S(=O)(=O)N2CCCC(C)C2)CC1 (centres undefined)	11
O=C(c1cc2cccnc2n(Cc2ccccc2F)c1=O)N1CCN(c2ccc(F)cc2)CC1	-83*
COc1ccc(-c2[nH]c3ncccc3c2CN2CCC(O)(c3ccccc3C)CC2)cc1	-98*
C[C@H](CO)N1C[C@H](C)[C@@H](CN(C)Cc2ccc(Cl)c(Cl)c2)OCCCC[C@H](C)Oc2ccc(NS(=O)(=O)c3cccs3)cc2C1=O	-173*
Cc1ccc(C(=O)Nc2ccc(-c3nc(Cn4cccn4)c(C)o3)cc2)cc1	-47
SMILES	Tgondii IFNg
CN1C(=O)c2cc(NC(=O)c3ccc(C(F)(F)F)cc3)ccc2OC[C@H]2O[C@H](CC(=O)NCc3ccc4c(c3)OCO4)CC[C@@H]21	-75*
COc1ncccc1-c1nc(C(F)(F)F)nc(C)c1C	3
Cc1nccnc1-c1ccnn1C(=O)Nc1cc(Cl)cc(Cl)c1	-82*
CNC(=O)c1ccc(CNC(=O)c2[nH]c3ccc(C)cc3c2C)o1	-108*
O=C(COc1nc2ccccc2s1)N1c2ccccc2Sc2ccccc21	0
CC(C)CC(=O)N1CC[C@H]2CN(C)S(=O)(=O)[C@@H]2CC1	-14
Cc1ccc(-c2nnc(-c3nc(NCc4cccc(F)c4)c4ccccc4n3)o2)cc1	-30
CCC1(O)CC2CN(CCc3c([nH]c4ccccc34)C(C(=O)OC)(c3cc4c(cc3OC)N(C)C3C(O)(C(=O)OC)C(C(=O)OC)C5(CC)C=CCN6CCC43C65)C2)C1 (centres undefined)	-86*
CC(C)c1ccc(NC(=O)CN2C(=O)CCc3cc(S(=O)(=O)N4CCCCC4C)ccc32)cc1 (centres undefined)	-75*
COc1ccc(-c2noc(C(=O)NCc3ccc(CN4CCOCC4)cc3)n2)cc1OC	40
Cc1ccc(C(=O)Nc2ccc3c(c2)CCC(=O)N3CC(C)C)c(C)c1	-65
COCCNC(=O)C1CCCN(C2CCN(Cc3nccn3C)CC2)C1 (centres undefined)	-5
COc1ccc(-c2nc(Nc3cccc(C)c3)c3ccccc3n2)cc1	-76
Cc1cc(C)n(Cc2nc(-c3ccc(NC(=O)Cc4ccccc4C)cc3)oc2C)n1	41
Cc1cnccc1NCCNc1nc(-c2cccnc2)nc2c1cnn2C	3
Cc1cc(C)n(Cc2nc(-c3ccc(NC(=O)c4ccc(Cl)cc4)cc3)oc2C)n1	2
COc1ccc(-c2csc(CCNC(=O)C(C)n3cc(Cl)cn3)n2)cc1 (centres undefined)	25
CCOc1ccc(S(=O)(=O)N2CCC3(CC2)Nc2cc(F)ccc2-n2cccc23)cc1	23
Cc1ccccc1OC1CCN(Cc2nc(-c3sccc3C)oc2C)CC1	5
CCN1c2cc(C)ccc2-n2cccc2C12CCN(C(=O)Nc1ccc(OC)cc1OC)CC2	-72*

Assay outcomes: PubChem, Broad Institute
